uPA surface inh: inhibitors of cell surface uPA generation. cell surface uPA generation assay, qHTS. AID 540303. 0.31% of 330,000 active. Potency, µM (highest dose often 38.3 µM), for the others: at the highest dose activity change, negative = inhibition, usual class: inhibitors; active = well fitted inhibition curve with a large enough effect; inconclusive = small, poorly fitted or top-dose-only effect; inactive = no such curve, though single readings can be large or run the other way; tested in mouse RAW 264.7 cells; note: potency is the fitted concentration of half-maximal effect; % is set by controls: 0 for no effect and ±100 for the full control effect; nearly all actives have a fitted effect of over 55% in size
ALOX12 inh: ALOX12 (human) lipoxygenase inhibition | AID 1671190 | purified 12hLO, xylenol orange hydroperoxide absorbance | Potency, µM (series often up to 108 µM), inactives show at the top dose activity change, negative = inhibition, usual class: inhibitors | 1.1% of 580,000 active | P18054; note: potency is the fitted concentration of half-maximal effect; % is set by controls: 0 for no effect and ±100 for the full control effect
Target sequence (P18054 whole entry, looked up): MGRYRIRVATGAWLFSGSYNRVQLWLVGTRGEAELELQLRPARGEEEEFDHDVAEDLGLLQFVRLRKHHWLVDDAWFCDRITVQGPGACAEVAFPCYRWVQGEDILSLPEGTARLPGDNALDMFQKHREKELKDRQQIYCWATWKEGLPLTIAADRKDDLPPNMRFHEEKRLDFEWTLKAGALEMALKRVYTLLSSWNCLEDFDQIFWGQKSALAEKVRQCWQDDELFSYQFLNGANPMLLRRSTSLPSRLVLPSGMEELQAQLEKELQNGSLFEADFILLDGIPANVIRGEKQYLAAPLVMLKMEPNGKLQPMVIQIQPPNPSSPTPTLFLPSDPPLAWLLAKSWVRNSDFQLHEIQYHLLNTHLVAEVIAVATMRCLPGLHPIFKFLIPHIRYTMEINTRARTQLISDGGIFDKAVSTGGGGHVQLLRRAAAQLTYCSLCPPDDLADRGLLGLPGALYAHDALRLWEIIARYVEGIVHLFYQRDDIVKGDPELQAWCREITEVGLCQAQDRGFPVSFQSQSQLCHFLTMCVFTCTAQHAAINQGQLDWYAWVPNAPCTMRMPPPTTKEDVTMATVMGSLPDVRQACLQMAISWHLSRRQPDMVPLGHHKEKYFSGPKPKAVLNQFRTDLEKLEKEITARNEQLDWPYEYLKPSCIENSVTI
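Hydroperoxide product was detected by ferrous iron/xylenol orange as the 573 to 405 nm absorbance ratio. Arachidonic acid at 40 uM (final) was turned over for 30 min at room temperature by 150 nM human 12hLO, pH 7.0 Hepes buffer, after 15 min compound preincubation.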
Nrf2 activator: activators of Nrf2 (ARE) signaling; AREc32 ARE-luciferase reporter (MCF7-derived line), luminescence, 24 h; Potency, µM (top dose mostly 46.1 µM), for inactives: at the top dose activation, actives largely listed as activators; 0.31% of 410,000 active; note: potency is the fitted concentration of half-maximal effect; % of control where 0% means no effect; nearly all actives have a fitted effect of over 65% in size
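Luciferase luminescence (Steady-Glo, 30 min at room temperature) served as the read-out of ARE activation in AREc32 cells treated with compounds for 24 hr at 37 deg C.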
a7 integrin act: integrin-mediated muscular dystrophy alleviation activation; alpha7betagal myoblasts, beta-gal FDG fluorescence, 48 h; Potency, µM (top dose mostly 38.3 µM), for inactives: top-dose activation, hits mostly activators; 0.064% of 350,000 active; AID 624291;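 note: potency is the fitted concentration of half-maximal effect; 100% = response of the positive control SU9516; nearly all actives have a fitted effect of over 60% in size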
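Alpha7betagal+/- myoblasts (passage 13) were plated 16-24 hr, then exposed to compounds (1:260 dilution of DMSO stock) for 48 hours at 37C. After MPER lysis, β-galactosidase reporter activity was read as FDG fluorescence (ex 480/em 540) after 30 minutes.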
IL2 activator: activates IL-2 in a cell-based reporter assay; IL-2 activation reporter assay, cell-based qHTS; stimulated with anti-CD3/CD4/CD28 beads; in transgenic mouse T cells; 0.065% of 360,000 active; activation, % (series mostly up to about 46 µM); in the data active = activation above about 50%; inconclusive = mostly about 30% to 49%; note: 0% is about no effect
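Quantitative HTS in unstimulated transgenic mouse T cells, with memory T cells as non-tolerant control and PMA/ionomycin as tolerance-bypass control. Compound pretreatment lasted 60 minutes before 18 h bead stimulation; EGFP/DsRed fluorescence read.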
Numbers without * were called inactive; ? = inconclusive; . = not tested or not shown; ! = a repeat was not active; [ ] = another dose, or the depositor's remark. This is a sample that favours compounds with a hit; in the whole collection about 1.5% have one here. Unless noted, calls come from the whole dose curve; as a rule, active = well fitted curve in the direction sought with a large enough effect; inconclusive = small, poorly fitted or top-dose-only effect, or another doubt; inactive = no such curve, though single readings can be large; an effect the other way counts as inactive or inconclusive.

SMILES | uPA surface inh | ALOX12 inh | Nrf2 activator | a7 integrin act | IL2 activator
COc1cc(OC)c(C2=CCN(S(=O)(=O)N3CCCCCC3)CC2)c(OC)c1 | . | -1% | . | . | .
COC(=O)c1ccc2c(=O)[nH]c(CSc3nnc(-c4cccnc4)n3Cc3ccccc3)nc2c1 | . | 19% | . | . | .
CCn1cc(S(=O)(=O)N2CCC[C@H](n3c(=O)n(CC4CC4)c4cccnc43)C2)cn1 | . | 27% | . | . | .
CC1CN(C(=O)/C=C/c2ccc([N+](=O)[O-])s2)CC(C)O1 (configuration not stated) | -18% | -21% | ? | -59% | 0
CNC(=S)N/N=C/c1ccc(SC)cc1 | . | 14µM* | . | . | .
CCC(=O)N1N=C(c2ccccc2C)CC1c1ccc2nccnc2c1 (configuration not stated) | . | -9% | . | . | .
O=C1NCc2ccccc2CC12CCN(Cc1ccc([N+](=O)[O-])cc1)C2 (configuration not stated) | . | 50µM* | . | . | .
CCOn1c(=O)c(=O)n(OCc2ccccc2)c2ccccc21 | 2% | 0% | 22µM* | -52% | 0
COc1ccc(C(=O)NC(=S)Nc2ccc(S(=O)(=O)Nc3cc(OC)ncn3)cc2)cc1 | -3% | 10µM* | -1% | 14% | -1
NC(=O)CSc1nc(O)cc(=O)n1-c1ccccc1 | 5% | 0% | 0% | 1% | -1
CCN(C(=O)COC(=O)/C=C/c1nc2ccccc2s1)c1c(N)n(Cc2ccccc2)c(=O)[nH]c1=O | -1% | -15% | 13µM* | -24% | 0
COc1ccc(-c2cc3nc(C)n(N)c(=O)c3s2)cc1 | 0.71µM* | 2% | -3% | 8% | 0
CN(C)c1ccc(C(=O)N/N=C/c2ccc(Br)s2)cc1 | . | 20µM* | . | . | .
CN(c1ccc(C(=O)NCc2cccs2)cc1)S(=O)(=O)c1ccccc1 | 2.2µM* | -11% | 0% | -7% | 2
O=C(CN1C(=O)NC(c2ccc(Cl)cc2)C2=C1COC2=O)Nc1cccc(Br)c1 (configuration not stated) | . | 10µM* | . | . | .
O=S(=O)(Nc1nc2ccccc2nc1Nc1ccc(Cl)cc1)c1ccc2c(c1)OCCO2 | . | -22% | . | . | .
O=C(CSc1nc2ccccc2o1)c1ccc2ccccc2c1 | . | -10% | . | . | .
Cc1cc(=O)n(CC(=O)Nc2cc(Cl)ccc2C)c(N(C)Cc2ccccc2)n1 | . | -13% | . | . | .
COCCn1c(C)nnc1-c1cc(Nc2ccccc2)ccn1 | . | 31%[176 µM] | . | . | .
Cc1cc(C)n2nc(-c3ccc(Br)cc3)cc2n1 | -2% | 12% | 2.2µM* | -1% | 0
Cc1ccccc1-c1nc(-c2ccccn2)no1 | ? | -12% | 3% | 0% | 0
O=C(c1cc2ccccc2oc1=O)N1CCN(Cc2ccc(Cl)cc2)CC1 | . | 7% | . | . | .
COc1cc(/C=C/c2cc(C(=O)O)c3ccccc3n2)ccc1OC(F)F | 2.8µM* | ? | 0% | 13% | 0
COc1ccc2nc(NC(=O)c3ccccc3F)sc2c1 | 10µM* | 0% | ? | ? | 1
CC(OC(=O)c1cc[n+]([O-])cc1)C(=O)Nc1ccc2ccccc2c1 (configuration not stated) | . | 19% | . | . | .
SMILES | uPA surface inh | ALOX12 inh | Nrf2 activator | a7 integrin act | IL2 activator
CCC(C)OC(=O)c1[nH]c2c(c1C)C(=O)CC(c1ccc(N(C)C)cc1)C2 (configuration not stated) | 10µM* | 8% | 0% | -30% | -3
Fc1cccc(-c2nc(COc3ccc(Br)cc3F)co2)c1 | . | 32µM* | . | . | .
CC(=O)COC(=O)C1CCN(S(=O)(=O)c2cc([N+](=O)[O-])ccc2Cl)CC1 | -17% | 0% | 14µM* | -36% | -2
O=C(c1cccc(Br)c1)N1CCN(c2cc(-c3cccs3)[nH]n2)CC1 | . | 19% | . | . | .
O=C(C1=C(O)C(=O)N(CC2CCCO2)C1c1cccc(Cl)c1)c1ccco1 (configuration not stated) | -3% | 28µM* | 5% | 9% | 0
Cc1ccc(S(=O)(=O)SC/C=C/CSS(=O)(=O)c2ccc(C)cc2)cc1 | 1% | 0.71µM* | 7% | -39% | -1
CC(=O)NC(c1ccco1)c1cc(F)c2cccnc2c1O (configuration not stated) | ? | -20% | -1% | . | 1
COc1ccccc1-n1cc(-c2ccccc2)c2c(=S)nc[nH]c21 | 14% | 45µM* | 1% | -22% | -1
Cc1cc(C)c2nc(NCCCNC(=S)NCCCN(C)C)c(C#N)cc2c1 | ? | ? | -3% | -77% | -1
Cn1c(-c2cccc([N+](=O)[O-])c2)cnc1NCc1ccc(C#N)cc1 | 5% | ? | 0% | -9% | 0
Cc1cc(C)c(/C=C/C(=O)O)cc1C | . | 16% | . | . | .
Cn1c(C23CC4CC(CC(C4)C2)C3)n[nH]c1=S | 2% | ? | -1% | 0% | 0
CCCCOC(=O)c1nc2ccccc2nc1NCc1ccccc1OC | . | 12% | . | . | .
O=C(CC1(O)C(=O)Nc2ccccc21)c1ccccc1O (configuration not stated) | -1% | 2% | 3% | -32% | 0
COC(=O)CNC(=O)c1nc(-c2ccc([S+](C)(=O)[O-])cc2)c2cnccn12 | . | 2%[6.33 µM] | . | . | .
COc1ccc(F)cc1CO/N=C/c1cc(Cl)c(OC)c(OC)c1 | . | -5% | . | . | .
O=C(Cc1ccccc1)Nc1ccc([C@@H](O)[C@H]2COCC(=O)N2CC2CC2)cc1 | . | 6%[176 µM] | . | . | .
CC(C)n1c(=O)[nH][nH]c1=S | 3% | 35µM* | -1% | 19% | 2
O=S(=O)(CC(CN1CCCCC1)N1CCCCC1)c1ccccc1 (configuration not stated) | 8.9µM* | -3% | 0% | -5% | 0
S=c1nc(-c2cc(Cl)ccc2Cl)[nH][nH]1 | 4% | 10µM* | 2% | 35% | -1
O=C(CCc1ccccc1)c1nnc(-c2ccccc2)o1 | -2% | 26% | 1% | 10µM* | 1
CC(=O)C1=C(C)N(Cc2ccc(Br)cc2)C(=S)NC1c1cccc(F)c1 (configuration not stated) | . | 45µM* | . | . | .
O=C(C1=C(O)C(=O)N(CC2CCCO2)C1c1ccccc1)c1ccco1 (configuration not stated) | 2% | -27% | 0% | -24% | 3
CCNC(=O)C1CCCN(C(=O)c2cccs2)CC1 (configuration not stated) | . | 23% | 0% | . | -1
Cc1cccc(Cn2nnc3c(=O)[nH]c(C4CCN(C(=O)c5ccccc5)CC4)nc32)c1 | . | -5% | . | . | .
SMILES | uPA surface inh | ALOX12 inh | Nrf2 activator | a7 integrin act | IL2 activator
CC(NCc1ccco1)c1ccccc1 (configuration not stated) | . | 2% | . | . | .
CCOC(=O)c1c(C)nc(-c2ccccc2)nc1N | -6% | 1% | 13µM* | 5% | -3
COc1cncc(CN2CC[C@@H]3OCC(=O)N(C(C)C)[C@H]3CC2)c1 | . | 4%[176 µM] | . | . | .
O=C(NCC(c1cccs1)N1CCOCC1)c1cc2ccccc2o1 (configuration not stated) | -17% | 4% | 0% | -22% | -1
FC(F)(F)c1nc(NCc2cccnc2)c2ccccc2n1 | -4% | 12% | -2% | -30% | -3
Cc1ccc(/C=C/C(=O)Nc2cccc(S(=O)(=O)N3CCOCC3)c2)o1 | -1% | -26% | 27% | -19% | 0
O=C(CSc1nc2cc(Cl)ccc2s1)Nc1ccc(C(F)(F)F)cc1 | . | -3% | . | . | .
O=C(CN1C(=O)c2ccccc2S1(=O)=O)NCCSCc1c(F)cccc1Cl | 2% | 8.9µM* | 0% | ? | -2
COc1cc(/C=C/C(=O)OCC(=O)NNC(=O)c2cc(Cl)ccc2OC)ccc1O | -4% | 6% | 0% | -28% | 1

High-throughput results deposited in PubChem by National Center for Advancing Translational Sciences (NCATS).
